Laboratory results published in PubChem BioAssay.

How the values were obtained:
[1] = test system: Human papillomavirus type 1a protein E7 (residues 44-93); assay: HPV1a E7 fragment binders on microarrays, primary screen, biochemical, small-molecule microarray, residues 44-93, 635 nm fluorescence (AID 1108); settings: small-molecule microarray binding, fluorescence 635 nm; higher = more signal;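 also: E7 fragment applied at 1 µg/mL in TBST for 1 h at 4 C; score combines spot fluorescence with its signal to noise ratio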
[2] = modulators of HCV replicon luciferase signal, primary screen, HCV replication inhibitor project, Huh7 cells, luciferase reporter (AID 1109); settings: 48 h, higher = more signal;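 also: huh7 hepatoma cells harbouring a luciferase neomycin HCV replicon reporter; luciferase luminescence as measure of HCV replicon replication; test concentration not given here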
[3] = molecular target: Left-right determination factor 2 (Homo sapiens) (UniProt O00292); assay: LEFTY2 binders on small-molecule microarrays, primary screen, biochemical, small-molecule microarray, 635 nm fluorescence scan (AID 1110); settings: LEFTY2 binding, higher = more signal
[4] = molecular target: Calmodulin-1 (Homo sapiens) (UniProt P0DP23); assay: CALM1 binders on microarrays, EGTA buffer, profiling panel, biochemical, small-molecule microarray, Cy5-labelled CALM1 (AID 1111); settings: Cy5-CALM1 binding fluorescence, higher = more signal;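 also: labelled calmodulin applied in Tris saline Tween buffer holding calcium plus EGTA and DTT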
[5] = molecular target: Calmodulin-1 (Homo sapiens) (UniProt P0DP23); assay: calcium-bound CALM1 binders on microarrays, profiling panel, artefact control for SMM control-protein annotation, biochemical, small-molecule microarray, Cy5-labelled CALM1, plus calcium (AID 1112); settings: Cy5-CALM1 binding fluorescence, higher = more signal;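 also: score merges spot fluorescence with signal to noise from triplicate slides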
[6] = small-molecule microarray binders of probe aWnt5a, primary screen, biochemical, biotinylated probe, 635/667 nm fluorescence (AID 1113); settings: higher = more signal;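 also: score merges 667 nm fluorescence intensity with signal-to-noise per printed feature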
[7] = small-molecule microarray binders of probe aShh, primary screen, biochemical, biotinylated probe, 635/667 nm fluorescence (AID 1114); settings: higher = more signal;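 also: probe is biotin-labelled aShh protein from a stem cell growth factor screen; measures binding of labelled protein to compounds printed on the slide; score merges feature fluorescence at 667 nm with signal-to-noise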
[8] = small-molecule microarray binders of probe aNog, primary screen, biochemical, biotinylated probe, 635/667 nm fluorescence (AID 1115); settings: higher = more signal;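 also: probe is biotinylated aNog protein used at 0.15 µg/mL for 1 h at 4 C; z-score combines 667 nm fluorescence of each spot with its signal to noise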
[9] = molecular target: Torsin-1A-interacting protein 1 (Homo sapiens) (UniProt Q5JTV8); assay: LAP1 binders from COS7 cell lysate, primary screen, small-molecule microarray, 635/667 nm fluorescence (AID 1116); settings: COS7-hLAP1 lysate binding, 635 nm fluorescence, higher = more signal
[10] = molecular target: Alpha-bungarotoxin (Bungarus multicinctus) (UniProt P60615); assay: alpha-bungarotoxin binders on microarray, profiling panel, artefact control for SMM control protein annotation, biochemical, small-molecule microarray, Alexa647 label, 635/667 nm fluorescence (AID 1117); settings: alpha-BTX-A647 binding fluorescence, higher = more signal
Chain of Alpha-bungarotoxin (Bungarus multicinctus) (P60615 whole entry, looked up): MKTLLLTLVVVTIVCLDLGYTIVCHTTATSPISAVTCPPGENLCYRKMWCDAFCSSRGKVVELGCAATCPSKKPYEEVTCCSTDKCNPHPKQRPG

Chain of Torsin-1A-interacting protein 1 (Homo sapiens) (Q5JTV8 whole entry, looked up): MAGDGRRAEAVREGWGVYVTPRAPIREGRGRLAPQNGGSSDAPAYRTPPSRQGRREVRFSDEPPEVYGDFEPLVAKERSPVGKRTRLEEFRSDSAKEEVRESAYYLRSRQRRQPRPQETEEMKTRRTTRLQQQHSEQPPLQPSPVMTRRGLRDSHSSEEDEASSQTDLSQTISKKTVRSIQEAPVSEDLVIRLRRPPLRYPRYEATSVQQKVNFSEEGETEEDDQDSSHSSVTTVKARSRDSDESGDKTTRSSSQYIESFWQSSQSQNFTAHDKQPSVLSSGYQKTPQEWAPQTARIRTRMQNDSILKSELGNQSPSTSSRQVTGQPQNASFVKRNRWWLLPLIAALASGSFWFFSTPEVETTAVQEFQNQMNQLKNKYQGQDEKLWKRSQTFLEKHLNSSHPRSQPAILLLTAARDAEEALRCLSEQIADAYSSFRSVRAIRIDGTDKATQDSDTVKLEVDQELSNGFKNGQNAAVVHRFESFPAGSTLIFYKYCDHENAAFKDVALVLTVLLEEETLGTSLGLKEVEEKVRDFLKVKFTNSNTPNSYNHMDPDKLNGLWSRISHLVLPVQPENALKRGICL
Chain of Left-right determination factor 2 (Homo sapiens) (O00292 whole entry, looked up): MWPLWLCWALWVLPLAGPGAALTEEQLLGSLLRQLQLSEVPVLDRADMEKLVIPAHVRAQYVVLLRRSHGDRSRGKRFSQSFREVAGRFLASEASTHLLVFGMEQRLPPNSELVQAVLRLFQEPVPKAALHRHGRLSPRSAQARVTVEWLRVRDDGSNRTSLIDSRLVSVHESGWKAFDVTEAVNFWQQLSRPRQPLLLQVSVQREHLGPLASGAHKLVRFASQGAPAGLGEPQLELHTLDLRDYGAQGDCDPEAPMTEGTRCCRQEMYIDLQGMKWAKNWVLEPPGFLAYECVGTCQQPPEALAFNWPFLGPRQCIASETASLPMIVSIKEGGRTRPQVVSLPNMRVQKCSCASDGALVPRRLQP

Compound | composite z-score [1] | z-score [2] | composite z-score [3] | composite z-score [4] | composite z-score [5] | composite z-score [6] | composite z-score [7] | composite z-score [8] | composite z-score [9] | composite z-score [10]
O=C1C[C@@](C(=O)NCc2ccccc2)(c2ccc([N+](=O)[O-])cc2)[C@@H](c2ccc(CO)cc2I)N1C1CCCCC1 | 1.14 | -2.36 | 0.597 | 0.261 | 0.315 | 0.0733 | 0.192 | -0.175 | 0.52 | 0.414
COCCOC(=O)N1C(=O)[C@@]2(c3cc(C#CC4(O)CCCCCC4)ccc31)[C@H](C(=O)N1CCN(c3ncccn3)CC1)[C@H]1C(=O)O[C@H](c3ccccc3)[C@H](c3ccccc3)N1[C@@H]2c1ccc(O)cc1 | 0.958 | -1.69 | -0.28 | 1.56 | 1.05 | 0.0633 | 0.128 | -0.261 | 1.53 | 1.61
COc1cc(C(O)C2C=CC3C(=O)NC(=O)C3N2Nc2ccc(Cl)cc2Cl)cc(OC)c1OC (stereo not given) | 1.44 | 0.221 | -0.118 | 2.03 | 0.866 | 0.0809 | -0.0243 | 1.22 | 1.22 | 0.877
COCCCNC(=O)[C@]1(CCS(=O)(=O)c2ccccc2)N=C(c2ccc(OCCCO)cc2)O[C@@H]1c1ccccc1 | 1.11 | -0.995 | 0.494 | 1.62 | 0.214 | 0.0179 | -0.161 | -0.315 | 1.8 | 1.5
COCCOC(=O)N1C(=O)[C@@]2(c3cc(C#CCNC(N)=O)ccc31)[C@H](C(=O)N1CCCCCCC1)[C@H]1C(=O)O[C@H](c3ccccc3)[C@H](c3ccccc3)N1[C@@H]2c1ccc(OCCO)cc1 | 0.748 | -0.431 | 0.277 | 1.13 | 0.801 | 0.0075 | -0.138 | -0.118 | 0.263 | 1.09
C[N+](C)(C)CCCC[C@@H]1NC(=O)[C@@H]2C[C@H](C(=O)NCCCCCNC(=O)CS)[C@H](c3cccc(OCCO)c3)N2C1=O | 0.911 | -0.193 | 0.0926 | -0.0534 | 0.581 | -0.0478 | 0.151 | 0.0197 | -0.034 | 0.568
COCCCNC(=O)[C@]1(Cc2ccccc2)N=C(c2ccc(OCCCO)cc2)O[C@@H]1c1ccccc1N=[N+]=[N-] | 1.24 | -3.4 | -0.314 | 1.61 | 0.24 | 0.008 | -0.0866 | 0.433 | 0.997 | 0.974
COC(=O)[C@@]1(Cc2ccccc2N=[N+]=[N-])N=C(c2ccc(OCCCO)cc2)O[C@H]1c1ccccc1 | 1.34 | -3.38 | -0.319 | 0.694 | 0.278 | 0.0136 | 0.0121 | -0.466 | 1.37 | 0.873
N#Cc1ccc(NN2C(C(O)c3ccccc3)C=CC3C(=O)N(c4ccccc4)C(=O)C32)cc1 (stereo not given) | 0.117 | 0.335 | -0.135 | -0.0722 | -0.162 | 0.0797 | -0.102 | 0.642 | -0.113 | 0.153
O=C1C[C@@](C(=O)O)(c2ccc([N+](=O)[O-])cc2)[C@@H](c2ccc(CO)cc2)N1CC12CC3CC(CC(C3)C1)C2 | 1.4 | -1.94 | 0.408 | 1.09 | 0.472 | -0.172 | 0.358 | 0.995 | 1.41 | 1.2
OCc1ccc(-c2cc[n+](Cc3cccc(OC(F)(F)F)c3)cc2)cc1 | 1.19 | 0.717 | 1.36 | -0.245 | -0.196 | -0.0006 | -0.0146 | 0.425 | 1.08 | 1.9
Cc1ccc(S[C@]2(C(=O)O)CC(=O)N(C3CCCCC3)[C@@H]2c2ccc(CO)cc2)cc1 | 0.755 | -1.2 | -0.442 | 0.381 | -1.39 | 0.0581 | 0.428 | 1.1 | 0.578 | 0.842
NCCCCCCNC(=O)[C@H]1C[C@H]2C(=O)N3CCC[C@H]3C(=O)N2[C@H]1c1ccc(O)cc1 | -0.0863 | 0.0433 | 0.55 | 0.192 | 0.102 | 0.15 | -0.0441 | -0.28 | 0.999 | 1.05
